This is an account of results in PubChem BioAssay.

Test [1] concerns XIP peptide (Xip251-270) binding. The test is described as follows: XIP fragment 251-270 binding compounds – biochemical, small-molecule microarray, fluorescence 635/667 nm, 0.1 µg/mL protein, primary screen (AID 1182). The note with it: fluorescent protein binding, 635 nm, higher = more signal, called active from +8 up or from −8 down.
The next test deals with XIP peptide (Xip251-270). Kind of test: compounds binding XIP fragment 251-270 – biochemical, small-molecule microarray, fluorescence 635/667 nm, 0.5 µg/mL protein, primary screen (AID 1183). As to conditions: fluorescence 635 nm, higher = more signal.
Test [2] can be described thus: blood-stage malaria parasite viability loss – strain 3D7, DAPI fluorescence, 100 nL, primary screen (AID 1184).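 Note: parasites grown inside human red blood cells in medium with human serum.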 The note with it: P. falciparum 3D7 growth, 3 d, higher = more signal.
The target of test [3] is Homeobox protein Hox-A13 (Mus musculus) (UniProt Q62424). The test is described as follows: disruptors of Hoxa13 oligonucleotide interaction – biochemical, fluorescence polarization, labeled oligonucleotide, primary screen (AID 1185). As to conditions: Hoxa13:DNA binding, 15 min, higher = more signal, called active from +8 up or from −8 down. (In general: In fluorescence polarisation assays a small probe gives low polarisation when free and higher when bound to something large.)

Test [4] can be described thus: blockers of DNA damage checkpoint Chk1 activation – imaging, HeLa, hydroxyurea, phospho-Chk1 antibody, percent positive cells, primary screen (AID 1186). As to conditions: hydroxyurea-induced phospho-Chk1 immunofluorescence imaging, higher = more signal.
Test [5] can be described thus: blockers of DNA damage checkpoint Chk1 activation – imaging, HeLa, hydroxyurea, phospho-Chk1 nuclear intensity, primary screen (AID 1187). As to conditions: hydroxyurea-induced phospho-Chk1 immunofluorescence imaging, higher = more signal.

The structures appear in SMILES notation. The source made the active and inactive calls. Unless noted, the rule behind the calls is not given here.

Chain of Homeobox protein Hox-A13 (Mus musculus) (Q62424 whole entry, looked up): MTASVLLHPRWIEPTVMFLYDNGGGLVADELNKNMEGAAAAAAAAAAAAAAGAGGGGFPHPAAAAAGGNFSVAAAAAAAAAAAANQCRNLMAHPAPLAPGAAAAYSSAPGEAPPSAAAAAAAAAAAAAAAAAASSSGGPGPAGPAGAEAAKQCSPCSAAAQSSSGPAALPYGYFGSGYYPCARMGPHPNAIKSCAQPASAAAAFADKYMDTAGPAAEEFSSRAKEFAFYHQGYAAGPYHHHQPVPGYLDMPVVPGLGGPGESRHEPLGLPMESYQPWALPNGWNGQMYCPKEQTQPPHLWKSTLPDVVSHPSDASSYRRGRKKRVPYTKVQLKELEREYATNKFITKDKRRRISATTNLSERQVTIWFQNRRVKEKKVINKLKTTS

Turning to `CC1=C([C@H](O)CCc2ccccc2)[C@H](CO)[C@@H]2C(=O)N(C)C(=O)[C@@H]2C1`, the composite z-score in test [1] was -0.0688 (inactive); with XIP peptide (Xip251-270), 0.389. The z-score in test [2] was 0.306; in test [3], -4.05 (inactive); in test [4] it was -0.296 (inactive); in test [5], -0.528 (inactive).
Take `CCOC(=O)C1=CC[C@@H](c2ccccc2C(F)(F)F)N(S(=O)(=O)c2ccc(C)cc2)[C@H]1c1ccc(C#N)cc1`: the composite z-score in test [1] is 0.205 (inactive); in the test on XIP peptide (Xip251-270), 0.534. For the same compound, the z-score in test [2] is -2.2; in test [3] it was -0.224 (inactive); in test [4], 0.479 (inactive); in test [5] it was -0.581 (inactive).
In the case of `CCOc1cc(C(O)C2C=CC3C(=O)N(c4ccccc4)C(=O)C3N2Nc2ccc(C#N)cc2)ccc1O` (stereo not drawn), the composite z-score was 0.186 (inactive) in test [1] and 0.535 with XIP peptide (Xip251-270). Moreover, the z-score in test [2] was -0.435; in test [3], -4.2 (inactive); in test [4] it was -0.22 (inactive); in test [5], -0.0602 (inactive).
As for `C=C(C)[C@@H]1CC=C(C(O)C2C=CC3C(=O)N(c4ccccc4)C(=O)C3N2Nc2ccccc2F)CC1` (stereo partly drawn), the composite z-score is 0.301 (inactive) in test [1] and 0.656 with XIP peptide (Xip251-270). Also, the z-score in test [2] is -0.282; in test [3], -1.52 (inactive); in test [4], 0.749 (inactive); in test [5], 0.372 (inactive).
`COc1ccc([Si](C)(C)[C@H]2[C@H](CCO)O[C@@]3(C(=O)N(Cc4cccc(N5C(=O)COc6ccccc65)c4)c4ccccc43)[C@@H]2C)cc1`: the composite z-score in test [1] was 0.595 (inactive); with XIP peptide (Xip251-270), 0.649. In addition, the z-score in test [2] is -2.8; in test [3], -1.2 (inactive); in test [4] it was -0.327 (inactive); in test [5] it was 0.208 (inactive).
For the compound `OCC1CC(c2ccccc2)=NO1` (stereo not drawn), the figures for the composite z-score (in test [1]; in the test on XIP peptide (Xip251-270)) were -0.336 (inactive) and -0.118, respectively. Further, the z-score in test [2] is 0.308; in test [3], 0.0368 (inactive); in test [4], -0.582 (inactive); in test [5], -0.0558 (inactive).
With `COc1ccc(-c2cc3c(c(CCc4ccccc4)n2)[Si](C(C)C)(C(C)C)OC3)cn1`, the composite z-score in test [1] was -0.406 (inactive); with XIP peptide (Xip251-270), -0.251. For the same compound, the z-score was -0.118 in test [2], -2.5 (inactive) in test [3], -0.0328 (inactive) in test [4] and 0.236 (inactive) in test [5].
Consider `COC(=O)[C@@]1(Cc2ccccc2)[C@H]2c3cc(C(=O)N(C)C)n(CCN4CNCC4=O)c3C[C@H]2CN1C(=O)c1ccccc1`, for which the composite z-score was 0.858 (inactive) in test [1] and 1.01 with XIP peptide (Xip251-270). Also, the z-score is -0.17 in test [2], -2.94 (inactive) in test [3], -0.232 (inactive) in test [4] and -0.33 (inactive) in test [5].
